Experimental data reported in the supplement of paper PMC7057948, “A genome-wide approach for identification and characterisation of metabolite-inducible systems” (Nature Communications, 2020).

Assays:
Test in all cases: relative induction of RFP reporter vs primary effector (background-corrected); higher = stronger activation of the biosensor
Conditions in all cases: inducer concentration 5 mM; 6 h; Cupriavidus necator H16; minimal medium + 0.4% gluconate
[1] = test system: AcoR/P_H16_RS19445 acetoin biosensor (pEH052)
Description: (§1)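 C. necator H16 strains, each carrying one of 21 transcription factor/inducible promoter–mRFP biosensor plasmids, were grown in minimal medium in 96-well plates (robotic platform). Each was exposed to 46 structurally or metabolically related compounds at 5 mM at 30 °C. OD-normalised RFP fluorescence was read 6 h later and expressed as relative induction (%) = 100 × (FL compound − FL uninduced)/(FL primary inducer − FL uninduced); mean of n=4.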

[2] = test system: AraC/P_araBAD L-arabinose biosensor (pEH176)
Description: as §1

[3] = test system: BenM/P_H16_RS09790 benzoate biosensor (pEH148)
Description: as §1

[4] = test system: FdsR/P_H16_RS03165 formate biosensor (pEH134)
Description: as §1

[5] = test system: GabR/P_H16_RS23655 GABA biosensor (pEH256)
Description: as §1

[6] = test system: HpdR/P_H16_RS18295 3-hydroxypropanoate biosensor (pEH010)
Description: as §1

[7] = test system: KynR/P_H16_RS14030 L-kynurenine biosensor (pEH136)
Description: as §1

[8] = test system: NahR/P_H16_RS08125 salicylate biosensor (pEH042)
Description: as §1

[9] = test system: OapR/P_H16_RS01330 beta-alanine biosensor (pEH147)
Description: as §1

[10] = test system: PcaQ/P_H16_RS30145 3,4-dihydroxybenzoate biosensor (pEH161)
Description: as §1

[11] = test system: PhgR/P_H16_RS05530 phenylglyoxylate biosensor (pEH155)
Description: as §1

[12] = test system: PhhR/P_H16_RS18365 L-phenylalanine biosensor (pEH137)
Description: as §1

[13] = test system: SauR/P_H16_RS13695 sulfonatoacetate biosensor (pEH157)
Description: as §1

[14] = test system: TtdR/P_H16_RS10665 tartrate biosensor (pEH083)
Description: as §1

[15] = test system: XdhR/P_H16_RS05055 xanthine biosensor (pEH154)
Description: as §1

[16] = test system: heterologous inducible system pEH002 (rhamnose/acrylate/cumate/itaconate set)
Description: as §1

[17] = test system: heterologous inducible system pEH020 (rhamnose/acrylate/cumate/itaconate set)
Description: as §1

[18] = test system: heterologous inducible system pEH040 (rhamnose/acrylate/cumate/itaconate set)
Description: as §1

[19] = test system: heterologous inducible system pEH086 (rhamnose/acrylate/cumate/itaconate set)
Description: as §1

[20] = test system: BadR/P_H16_RS27200 cyclohexanecarboxylate biosensor (pEH159)
Description: as §1
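Further: RFP excited at 585 nm with emission read at 620 nm, culture medium blanks subtracted from fluorescence and absorbance prior to normalisation.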

SMILES	relative induction of RFP reporter [1] [%]	relative induction of RFP reporter [2] [%]	relative induction of RFP reporter [3] [%]	relative induction of RFP reporter [4] [%]	relative induction of RFP reporter [5] [%]	relative induction of RFP reporter [6] [%]	relative induction of RFP reporter [7] [%]	relative induction of RFP reporter [8] [%]	relative induction of RFP reporter [9] [%]	relative induction of RFP reporter [10] [%]	relative induction of RFP reporter [11] [%]	relative induction of RFP reporter [12] [%]	relative induction of RFP reporter [13] [%]	relative induction of RFP reporter [14] [%]	relative induction of RFP reporter [15] [%]	relative induction of RFP reporter [16] [%]	relative induction of RFP reporter [17] [%]	relative induction of RFP reporter [18] [%]	relative induction of RFP reporter [19] [%]	relative induction of RFP reporter [20] [%]
O=C(O)C1=C[C@@H](O)[C@@H](O)[C@H](O)C1 [shikimate]	0.0178	-0.00161	-0.000316	-2.48	-0.317	1.03	-0.0973	0.00146	0.246	2.49	-0.587	0.165	0.0792	-0.0735	-0.446	-0.00769	-0.782	-0.0558	0.188	
O=C(O)/C=C\C=C/C(=O)O [cis,cis-muconate]	-0.277	-0.0203	-0.00774	0.498	-1.92	0.114	0.571	0.022	0.13	-0.0137	-0.341	-0.13	-0.0287	0.125	-0.143	-0.00409	0.263	0.756	0.0837	
O=C(O)CC(CC(=O)O)C(=O)O [tricarballylate]	-0.69	-0.0168	-0.036	-2.35	-2.41	-0.311	-0.332	-0.00531	-1.38	-0.249	-0.562	-0.293	0.0103	1.3	-1.15	0.0188	-1.48	0.497	-0.0817	
O=C(O)C1CCCC1 [cyclopentane-1-carboxylate]	9.44	0.014	0.298	-2.26	-1.83	-0.057	0.335	-0.00226	3.18	-0.184	-0.24	-0.439	0.584	1.99	0.428	-0.0145	0.409	7.83	0.259	10.9
C[C@H](N)C(=O)O [L-alanine]	-2.72	-0.0291	-0.053	-2.12	-2.55	-0.329	-0.519	0.00167	-0.209	-0.263	-0.259	-0.741	-0.0427	-0.256	-0.737	-0.00357	-1.6	-1.7	-0.23	
O=S(=O)(O)CCO [isethionate]	-1.41	-0.00384	-0.0202	-5.83	-2.12	-0.0757	0.0938	0.0152	-0.424	6.61	-0.518	-0.0754	1.56	2.47	-0.627	0.0178	-1.34	-1.22	-0.0664	
NCC(N)C(=O)O (stereo not drawn) [2,3-diaminopropanoate]	0.396	0.013	0.0534	-1.38	-1.16	0.349	-0.43	0.0162	0.656	-0.0605	-0.221	0.0532	-0.0132	-0.586	-0.1	0.0204	-0.419	2.94	0.484	
O=C(O)c1ccc(O)cc1 [4-hydroxybenzoate]	0.234	-0.0125	-0.00462	1.94	-0.622	0.357	-0.184	0.159	-0.798	212	-0.153	-0.483	-0.0101	0.895	-0.191	0.0183	-0.27	-0.0264	0.318	
